Records with an inconclusive call do not appear. Activity calls are given as the source filed them. The call rests on the fitted dose curve; in most records, active means well fitted inhibition curve with a large enough effect; inconclusive means small, poorly fitted or top-dose-only effect; inactive means no such curve, though single readings can be large or run the other way.
molecular target: Coelenterazine h 2-monooxygenase (Renilla reniformis) (UniProt P27652); experiment: qHTS Assay for Inhibitors of Sea Pansy Luciferase from the GSK Published Protein Kinase Inhibitor Set; conditions: purified Renilla luciferase, luminescence; series mostly up to 57.5 µM
Method in brief: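 qHTS (roughly 60 uM down to 300 pM) against 1 nM Renilla luciferase, substrate coelenterazine h 5 uM, Tris acetate pH 7.5 buffer with NaCl, Tween-20 and BSA. Luminescence measured after an average 2 min incubation.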
Potency means the concentration at half of the fitted maximal effect.

Coelenterazine h 2-monooxygenase (Renilla reniformis), sequence (P27652 whole entry, looked up): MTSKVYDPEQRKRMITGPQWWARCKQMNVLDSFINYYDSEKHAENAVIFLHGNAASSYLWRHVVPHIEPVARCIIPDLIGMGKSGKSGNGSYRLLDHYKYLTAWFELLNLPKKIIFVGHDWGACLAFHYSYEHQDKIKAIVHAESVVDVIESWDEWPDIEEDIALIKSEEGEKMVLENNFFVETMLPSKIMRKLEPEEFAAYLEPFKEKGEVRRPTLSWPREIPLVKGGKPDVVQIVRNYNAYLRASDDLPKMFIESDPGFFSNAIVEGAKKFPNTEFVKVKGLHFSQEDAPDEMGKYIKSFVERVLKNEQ

Potency, inactive:
FC(F)(F)CNc1nccc(-c2cnn3ncccc23)n1
Fc1ccc(-c2ncn(C3CCNCC3)c2-c2ccnc(Oc3ccc4c(c3)OCO4)n2)cc1
CCn1c(-c2nonc2N)nc2cnc(Oc3cccc(NC(=O)c4ccc(OCCN5CCOCC5)cc4)c3)cc21
Cc1nnc(-c2ccc(C)c(-c3ccc(C(=O)NCc4ccc(Cl)cc4)cc3)c2)o1
O=C(O)c1ccc(Oc2nccc(-c3c(-c4ccc(F)cc4)ncn3C3CCNCC3)n2)cc1
NS(=O)(=O)c1ccc(N=Nc2c(O)[nH]c3cccc(CCc4ccncc4)c23)cc1
CC(C)COC(=O)c1ccc2[nH]c(O)c(C=Nc3ccc(S(N)(=O)=O)cc3)c2c1
NS(=O)(=O)c1ccc(N=Nc2c(O)[nH]c3ccc(-c4cnco4)cc23)cc1
COc1cc(Nc2ncc3c(C)nc(-c4cccc(Oc5ccccc5)c4)n3n2)cc(OC)c1OC
NC(=O)c1ccc(-c2nc(-c3ccc4c(c3)OCO4)c(-c3ccccn3)[nH]2)cc1
CCn1c(-c2nonc2N)nc2cncc(C(=O)N3CCC(N)C3)c21 (centres undefined)
CCn1c(-c2nonc2N)nc2c(C#CC(C)(C)O)ncc(OC3CCNCC3)c21
Nc1ncnc2occ(-c3ccc(NC(=O)Nc4cc(C(F)(F)F)ccc4F)cc3)c12
O=S(=O)(CCOCc1ccc(-c2ccc3ncnc(Nc4ccc(OCc5cccc(F)c5)c(Cl)c4)c3c2)o1)c1ccccc1
COc1cc(C=NNc2ncnc3[nH]ncc23)ccc1O
CCOc1ccc2c(-c3ccnc(Nc4cccc(C(F)(F)F)c4)n3)cnn2n1
O=C1NC(=O)C(c2ccccc2Cl)=C1Nc1cccc(O)c1
OCCCNc1nccc(-c2c(-c3ccc(F)cc3)nn3cc(C(F)(F)F)ccc23)n1
c1ccc(Nc2ncc(-c3ccccc3)o2)cc1
COc1cc2ncn(-c3cc(OCc4ccccc4C(F)(F)F)c(C(C)=O)s3)c2cc1OC
COc1ccc(-c2nn3ncccc3c2-c2ccnc(Nc3ccc(F)c(F)c3)n2)cc1
CC(Oc1cc(-n2cnc3ccc(OCC(O)CO)cc32)sc1C(N)=O)c1ccccc1Cl (centres undefined)
COc1cccc(-n2ncc3c(NN=Cc4ccc(C)cc4)ncnc32)c1
CN1CCC(n2cnc(-c3ccc(F)cc3)c2-c2ccnc(N)n2)CC1
O=S1CCN(Cc2ccc(-c3ccc4ncnc(Nc5ccc(OCc6ccccc6)c(Cl)c5)c4c3)o2)CC1
CCOc1ccc2c(-c3ccnc(Nc4cc(OC)cc(C(F)(F)F)c4)n3)cnn2n1
Cc1cc(O)cc(C)c1C=Cc1cncc(C(N)=O)c1
CCn1c(-c2nonc2N)nc2c(C#CC(C)(C)O)nc(CN3CCCC3)cc21
NC(=O)c1ccc(Oc2nccc(-c3c(-c4ccc(F)cc4)ncn3C3CCNCC3)n2)cc1
CC1=C(C(=O)Nc2ccc3[nH]ncc3c2)C(c2ccc(Cl)c(Cl)c2)CC(=O)N1 (centres undefined)
Nc1ncnc2occ(-c3ccc(NC(=O)Nc4cccc(C(F)(F)F)c4)cc3)c12
CCc1nn2ncccc2c1-c1ccnc(NC2CC2)n1
c1ccc(Oc2ccc(Nc3ncc(-c4ccccc4)o3)cc2)cc1
COc1cc(C=NNc2ncnc3c2cnn3Cc2ccccc2)ccc1O
COc1cccc(-n2ncc3c(NN=Cc4ccncc4)ncnc32)c1
CC(=Nc1ccc(S(N)(=O)=O)cc1)c1c(O)[nH]c2ccccc12
Nc1nc(-c2ccccn2)c(-c2ccc3ncccc3n2)s1
COc1ccccc1C1=C(Nc2ccccc2)C(=O)NC1=O

Potency, active:
CN1CCN(Cc2ccc(-c3cc4ncnc(Nc5ccc(OCc6cccc(F)c6)c(Cl)c5)c4s3)o2)CC1 20.6 µM

— PubChem BioAssay AID652015 (National Center for Advancing Translational Sciences (NCATS), 2013)
